IMPase inh – membrane-permeable compound that blocks inositol monophosphatase; P97697; CHO-M1 cells, IP1 accumulation, HTRF TR-FRET ratio; inhibition (IP1 accumulation), % at 46.1 µM; 120,000 tested, under 10 active; AID 901; active means well fitted curve in the direction sought with a large enough effect in the signal ratio, not every such curve was filed as active; inconclusive means small, poorly fitted or top-dose-only effect, or a change in a side signal; inactive means no such curve, though single readings can be large or run the other way; the % refers to the signal ratio;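 further: cells stimulated with carbachol in lithium chloride buffer; plate controls were DMSO basal wells for no effect and reference inhibitor wells for full effect; higher means more IMPase inhibition seen as more IP1 and lower FRET ratio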
Target sequence (P97697 whole entry, looked up): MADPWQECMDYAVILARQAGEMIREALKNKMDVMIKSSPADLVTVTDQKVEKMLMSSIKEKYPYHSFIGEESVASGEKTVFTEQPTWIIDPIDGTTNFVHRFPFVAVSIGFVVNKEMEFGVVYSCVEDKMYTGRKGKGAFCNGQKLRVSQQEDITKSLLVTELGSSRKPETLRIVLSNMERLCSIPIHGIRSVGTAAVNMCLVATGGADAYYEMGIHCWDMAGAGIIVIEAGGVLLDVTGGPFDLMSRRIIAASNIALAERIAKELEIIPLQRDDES
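The IP-One HTRF competitive assay in carbachol-stimulated CHO-M1 cells quantifies cellular IP1. Compounds spanned up to 46 uM final, and activity is expressed as AC50 from concentration-response fits of the ratio and donor data.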
IMPase Li inh – membrane-permeable IMPase blocker, potentiated with lithium. CHO-M1 cells, IP1 TR-FRET (IP-One), carbachol + lithium. Potency, µM (doses to about 59.4 µM), for inactives: top-dose activity, negative = IMPase inhibition, actives largely listed as inhibitors. 210,000 tested, 0.35% active;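 further: IP1 builds up when IMPase is blocked and the TR-FRET signal falls; potency means the concentration at half of the fitted maximal effect; plate controls were basal vehicle for no effect and high inhibitor control for full effect; nearly all actives have a fitted effect of over 50% in size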
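IP1 accumulation measured by competitive TR-FRET in lysed CHO-M1 cells after 30 min compound exposure at 37C, with a small lithium addition to potentiate weak responses. Hill-equation AC50 from ratio and donor-channel data.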
PNC assembly inh – blocks assembly of the perinucleolar compartment | PC3M PTB-GFP, PNC prevalence imaging, 16 h; active compounds read low | activity change (PNC), negative = inhibition, % at 10 µM | 140,000 tested, 3.1% active | AID 2417;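 active means readout at or below -70, meaning at least 70% loss of cells showing the perinucleolar compartment, a nuclear body marking cancer cells; inconclusive means readout between -30 and a set limit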;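 further: plate controls were DMSO wells for no effect and camptothecin positive control wells for full effect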
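Compounds are pinned in duplicate onto adhered PC3M cells stably expressing GFP-tagged PTB and incubated 16 h at 37 C. Cells are then fixed, nuclei stained with Hoechst, and PNC-positive cells counted.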
HTT cytoprotect – Huntington cell model cytoprotection by ATP luminescence | PC12 HTT-Q103 induced, cytoprotection, ATP luminescence, 40 h | Potency, µM (top dose mostly 56.4 µM), for inactives: cytoprotection (ATP increase), hits mostly activators | 230,000 tested, 0.14% active | AID 1471; further: potency means the concentration at half of the fitted maximal effect; % of control where 0% means no effect; nearly all actives have a fitted effect of over 45% in size
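PC12 cells with ecdysone-inducible HTT exon 1 Q103-GFP, induced with 100 nM tebufenozide and co-treated with library compounds in a dose series (1536-well, 1500 cells/well). Cytoprotection read as ATP content by ATPlite luminescence.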
HTT aggregate – reduces HttQ103-GFP aggregates in PC12 cells; Potency, µM (doses to about 46.1 µM), for inactives: at the highest dose activity change, negative = inhibition, usual class: inhibitors; 220,000 tested, 1.1% active; PC12 HttQ103-GFP aggregates, Acumen cytometry, 40 h; further: potency means the concentration at half of the fitted maximal effect; on the % scale 0 is the no-effect control and ±100 the full control effect; nearly all actives have a fitted effect of over 60% in size
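Ecdysone-promoter PC12 model expressing HTT exon 1 Q103 fused to GFP, induced by tebufenozide at 100 nM final. Compounds titrated; aggregates sized 1–25 µm scored on a 488 nm laser cytometer.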
NPSR antagonist – blocks cAMP signaling of the human neuropeptide S receptor; Q6W5P4; CHO-NPSR cells, cAMP TR-FRET, antagonist mode; Potency, µM (series often up to 38.3 µM), for inactives: top-dose activity change, negative = inhibition, actives largely listed as inhibitors; 220,000 tested, 1% active; further: potency means the concentration at half of the fitted maximal effect; on the % scale 0 is the no-effect control and ±100 the full control effect; nearly all actives have a fitted effect of over 50% in size
Target sequence (Q6W5P4 whole entry, looked up): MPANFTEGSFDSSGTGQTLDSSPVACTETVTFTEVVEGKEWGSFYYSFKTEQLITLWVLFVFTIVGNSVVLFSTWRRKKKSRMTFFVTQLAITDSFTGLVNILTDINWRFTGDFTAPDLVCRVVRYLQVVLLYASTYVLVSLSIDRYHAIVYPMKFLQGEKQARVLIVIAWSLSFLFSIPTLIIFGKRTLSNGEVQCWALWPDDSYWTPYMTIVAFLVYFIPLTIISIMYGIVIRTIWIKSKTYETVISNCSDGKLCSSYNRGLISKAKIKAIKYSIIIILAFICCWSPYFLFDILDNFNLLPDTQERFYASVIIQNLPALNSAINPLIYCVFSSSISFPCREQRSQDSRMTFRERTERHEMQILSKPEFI
* = called active by the depositor; ? = inconclusive; / = no result given; ! = not active in a repeat; [ ] = dose if it differs, or a comment. Shown are actives, neighbours in structure and some others; about 3.4% of the full set was active somewhere. Unless noted, the call rests on the fitted dose curve; in most records, active means well fitted curve in the direction sought with a large enough effect; inconclusive means small, poorly fitted or top-dose-only effect, or another doubt; inactive means no such curve, though single readings can be large; an effect the other way counts as inactive or inconclusive.

SMILES | IMPase inh | IMPase Li inh | PNC assembly inh | HTT cytoprotect | HTT aggregate | NPSR antagonist
Cn1c(=O)c2c(nc(NCc3ccccc3)n2Cc2ccc(Cl)c(Cl)c2)n(C)c1=O | 6 | / | / | / | / | /
CCc1ccc(NC2=NCC(=O)N2Cc2ccc3c(c2)OCO3)cc1 | 3 | 35%[38.3 µM] | 12 | -18% | -12% | ?
Oc1ccc(/C=N/N2CCN(C3c4ccccc4-c4ccccc43)CC2)c(O)c1 | / | 6% | / | 5% | 9% | -30%
O=C(Cc1ccc2c(c1)OCCO2)N1CCN(S(=O)(=O)c2cccc(C(F)(F)F)c2)CC1 | / | 11% | 11 | 6%[10 µM] | 12% | -1%
CCOCCn1cnc2sc(C(=O)Nc3nc(C)c(C(=O)OCC)s3)c(C)c2c1=O | -2 | -2%[38.3 µM] | -82* | -18% | 23%[9.22 µM] | -7%[46.1 µM]
COc1ccc(C(=O)Nc2nc3ccc(S(C)(=O)=O)cc3s2)cc1 | ? | ? | 273 | 11%[10 µM] | -10% | ?
Nc1nc(SCC(=O)Nc2c(Br)cc([N+](=O)[O-])cc2Br)n[nH]1 | / | -4% | -13 | / | 5% | 16%
CC1=C(C(=O)OCc2ccc3c(c2)OCO3)C(c2ccc(Cl)cc2)NC(=O)N1 (stereo not drawn) | 11 | 22%[38.3 µM] | -16 | -3% | 1µM* | 5%[46.1 µM]
CCOC(=O)N1CCC(N2Cc3cccc(C(=O)NCc4ccccc4OC)c3C2=O)CC1 | -2 | 13% | -100* | -6%[10 µM] | -5% | -17%[46.1 µM]
CCCCCCCCCCCCCCCCCC(=O)O[C@H](CC(=O)O)C[N+](C)(C)C | 13 | / | / | 6%[1.9 µM] | / | /
[O-][n+]1onc2c1CCc1c-2nn(-c2ccccc2Cl)[n+]1[O-] | 0 | 4%[38.3 µM] | -29 | -62% | 11µM* | ?
COc1ccc(N(C)S(=O)(=O)c2cccc(C(=O)Nc3nc4ccccc4[nH]3)c2)cc1 | / | 4% | / | / | ? | -39%
CC(C)(C)NC(=O)Nc1ccc(F)c(Cl)c1 | / | / | / | -26% | 13µM* | -16%
Cc1c(NC(=O)c2nc3ccccc3n(C)c2=O)cccc1[N+](=O)[O-] | 2 | / | / | / | / | /
c1ccc(C2=Nn3c(nnc3-c3ccncc3)SC2)cc1 | 5 | -1%[38.3 µM] | 48 | 25µM* | 10µM* | ?
CCOC(=O)Cn1c(=O)c2c(nc3n2CCCCN3c2ccc(OCC)cc2)n(C)c1=O | / | / | / | 15%[0.074 µM] | / | /
O=C(CN1CCN(S(=O)(=O)c2ccc(Br)cc2)CC1)N/N=C/c1cccnc1 | -5 | -1% | -90* | 5%[10 µM] | 10% | 12%
O=C(NCc1ccc2c(c1)OCO2)C1CCCN(S(=O)(=O)c2cccnc2)C1 (stereo not drawn) | 6 | 3% | 25 | 14%[10 µM] | 32µM* | -10%
CCc1cccc(CC)c1NC(=O)COC(=O)/C(C#N)=C/c1ccc(OC)cc1 | / | 2% | -12 | / | 10% | 5%
COC(=O)CC(c1ccc(OC)c(OC)c1)c1ccc(OC)c(OC)c1 | / | 1% | / | -98% | 11%[9.22 µM] | 4%
CCOC(=O)c1c(-c2cccc([N+](=O)[O-])c2)csc1NC(=O)C1CCCCC1 | -9 | 15% | 19 | -14%[10 µM] | -29% | 10µM*
COC(=O)Nc1ccc(S(=O)(=O)N2CCCC(C(=O)N3CCCCCC3)C2)cc1 (stereo not drawn) | / | / | / | -21% | -35% | 8%
Cc1nc2ccccn2c1-c1csc(NCc2ccco2)n1 | 6 | 13%[38.3 µM] | 15 | 16% | 5.6µM* | -13%[46.1 µM]
c1ccc(-c2cnc(-c3cccnc3)o2)cc1 | -2 | -4%[38.3 µM] | -84* | -29% | 24%[9.22 µM] | -24%[46.1 µM]
O=c1cc(-c2ccc(F)cc2F)[nH]c2ccc(F)cc12 | / | -17% | / | ? | / | /
SMILES | IMPase inh | IMPase Li inh | PNC assembly inh | HTT cytoprotect | HTT aggregate | NPSR antagonist
CCCCn1c(SCC(=O)NC(C)CC)nc2ccc(N3CCOCC3)cc2c1=O (stereo not drawn) | -6 | 11µM* | -24 | -13% | ? | ?
O=C1c2cccc3c2[C@@H](CCC3)CN1[C@@H]1CN2CCC1CC2 | / | / | / | -37% | -17% | /
Cc1c(C(=O)OC2CCCCC2)[nH]c2c1C(=O)CC(c1ccccc1)C2 (stereo not drawn) | -1 | / | / | / | / | /
COc1ccc(C2CC(C)=C(C#N)S(=O)(=O)C2C#N)cc1 (stereo not drawn) | / | / | / | -6%[10 µM] | -5%[9.22 µM] | 13%
Brc1nnc2n1-c1ccccc1Sc1ccccc1-2 | 8 | 4% | -23 | 6%[1.9 µM] | 21% | -21%[46.1 µM]
O=c1cc(-c2ccccc2O)oc2c1ccc1ccccc12 | -4 | 8% | / | 0.45µM*! | / | /
Nc1ccc(C(=O)Nc2ccc3nc(-c4cccnc4)[nH]c3c2)cc1 | -4 | 4%[38.3 µM] | 18 | -32% | -11% | -15%[46.1 µM]
Cc1cc(N2CCN(C/C=C/c3ccccc3)CC2)n2ncnc2n1 | 8 | -8%[38.3 µM] | -4 | ? | 3.5µM* | -18%[46.1 µM]
CCCCN(CCCC)S(=O)(=O)c1ccc(C(=O)Nc2nnc(COC)o2)cc1 | -8 | -3%[38.3 µM] | 4 | -81% | 11µM* | -2%[46.1 µM]
C=CCOC(=O)/C(=C\c1ccccc1)NC(=O)c1ccco1 | / | 2% | -16 | 7%[0.074 µM] | 1% | 3%
Cc1cccc(/C(N)=N/OC(=O)C23CC4CC(CC(C4)C2)C3)c1 | / | -4% | -114* | / | -2% | -14%
Cc1ccc(C)c(-n2c3nc(=O)[nH]c(=O)c-3cc3cc([N+](=O)[O-])ccc32)c1 | / | 20% | -116* | -52%[10 µM] | 4% | -16%
Cc1ccc(S(=O)(=O)N(CC(=O)Nc2cccc(N(C)S(C)(=O)=O)c2)c2ccc(Cl)c(Cl)c2)cc1 | -1 | 22%[38.3 µM] | ? | 10%[10 µM] | ? | ?
N#C/C(=N\Nc1ccccc1F)C(=N)N1CCCCC1 | 11 | 6% | -85* | -25%[10 µM] | 2% | -15%[46.1 µM]
O=C1NC(=S)S/C1=C\C=C\c1ccc([N+](=O)[O-])o1 | / | / | / | 33%[10 µM] | ? | 7.9µM*
CCN(CC)CCCNc1nc2ccccc2[nH]1 | 1 | 2%[38.3 µM] | -22 | 15%[10 µM] | -5% | -5%[46.1 µM]
CCc1cc2c(=O)c(-c3cscn3)coc2c(CN(C)C)c1O | -9 | 12%[38.3 µM] | ? | -37%[10 µM] | 11µM* | -7%[46.1 µM]
Cc1sccc1/C=N/NC(=O)c1cccc2ccccc12 | / | -5% | -104* | / | -6% | -6%
Cc1ccc(N2C(=O)[C@@H]3C(c4ccc(F)cc4)=NO[C@@H]3C2=O)cc1 | -4 | -1%[38.3 µM] | -95* | 9%[0.074 µM] | 7% | -17%[46.1 µM]
CCOC(=O)c1ccccc1-n1c(C)cc(C2N=C(N)Nc3nc4ccccc4n32)c1C (stereo not drawn) | 11 | 45%[38.3 µM] | -17 | -6% | -2% | 13µM*
N#CC(C#N)=C1C=CC=CN1/C(=C\c1ccco1)C(=O)c1ccc(Br)cc1 | 20 | 21% | 1 | 32%[10 µM] | ? | ?
CC(=O)Nc1cccc(-c2nc3ccc(NC(C)=O)cc3[nH]2)c1 | -12 | 1%[38.3 µM] | 1 | -41% | -1% | 4%[46.1 µM]
O=S(=O)(c1ccc(Br)cc1)N1CCn2c(nc3ccccc32)C1 | -7 | -17%[38.3 µM] | 13 | -21% | 12% | 2%[46.1 µM]
Cc1ccc2c(c1)[nH]c1c(N3CCN(Cc4ccccc4)CC3)ncnc12 | 2 | 37%[38.3 µM] | -12 | -85%[0.074 µM] | 7.1µM* | ?
